According to PubChem BioAssay (EPA / NIEHS):
Inconclusive results are not listed. The source made the active and inactive calls. How the source made its calls: active means hit-call score of the fitted dose curve at least 0.9, where 1 is the maximum; inconclusive means response in the unintended direction; inactive means score below 0.9.

Target: Hepatocyte nuclear factor 4-alpha (Homo sapiens) (UniProt P41235)
Assay: ATG_HNF4a_TRANS: Attagene TRANS-FACTORIAL HepG2 Assay for human Hepatocyte Nuclear Factor 4 alpha (HNF4a) (AID 2282982)
Conditions: HepG2 HNF4a transactivation reporter, mRNA readout
Experimental: ATG_TRANS is a cell-based, multiplexed-readout assay that uses HepG2, a human liver cell line, with measurements taken at 24 hours after chemical dosing in a 24-well plate.ATG_HNF4a_TRANS is one of 30 assay component(s) measured or calculated from the ATG_TRANS assay. It is designed to make measurements of mRNA induction, a form of inducible reporter, as detected with fluorescence intensity signals by Reverse transcription polymerase chain reaction (RT-PCR) and Capillary electrophoresis technology.Data from the assay component ATG_HNF4a_TRANS was analyzed into 1 assay endpoint. This assay endpoint, ATG_HNF4a_TRANS, was analyzed in the positive analysis fitting direction relative to DMSO as the negative control and baseline of activity. Using a type of inducible reporter, measures of mRNA for gain-of-signal activity can be used to understand the reporter gene at the transcription factor-level as they relate to the gene HNF4A. Furthermore, this assay endpoint can be referred to as a primary readout, because this assay has produced multiple assay endpoints where this one serves a reporter gene function. To generalize the intended target to other relatable targets, this assay endpoint is annotated to the nuclear receptor intended target family, where the subfamily is orphan.
Human liver HepG2 cells are transiently transfected with multiple reporter transcription units (MRTUs) in 6-well plates using FuGene 6 reagent (Roche; 3 ml FuGene/1 mg DNA). The MRTU constructs are regulated by a cis-regulating element (promoter). […] A major difference between the CIS and TRANS system is that in CIS activities of endogenous TFs are measured, whereas the TRANS assay evaluates changes in activities of exogenous, chimeric NR-Gal4 proteins. […] At the end of 24 hour incubation, total RNA was isolated using TriZol reagent (Invitrogen). The isolated RNA is then reverse-transcribed using oligo(dT) primer and Mo-MLV reverse transcriptase (Invitrogen) with DNAse I (Ambion) treatment for 30 min. The one-tenth of the produced cDNA was amplified by PCR using Taq DNA polymerase (Invitrogen) and two reporter sequence-specific primers. The PCR products were fluorescently labeled by primer extension with 6-arboxyfluorescein (6-FAM) 5'-labeled reporter sequence-specific primer (2 min at 95 C, 20 s at 68 C and 10 min at 72 C) and these products were digested with 5U of HpaI (New England Biolabs) for 2h at 37 C. The fragments were purified using Qiaquick PCR columns (Qiagen), analyzed on an ABI 3130xL genetic analyzer (Applied Biosystems) with peak positions identified by using a set of X-rhodamine (ROX)-labeled MapMarker1000 molecular weight standards (BioVentures). The raw capillary electrophoresis data was processed using Attagraph software (Attagene).

Chain of Hepatocyte nuclear factor 4-alpha (Homo sapiens) (P41235 whole entry, looked up): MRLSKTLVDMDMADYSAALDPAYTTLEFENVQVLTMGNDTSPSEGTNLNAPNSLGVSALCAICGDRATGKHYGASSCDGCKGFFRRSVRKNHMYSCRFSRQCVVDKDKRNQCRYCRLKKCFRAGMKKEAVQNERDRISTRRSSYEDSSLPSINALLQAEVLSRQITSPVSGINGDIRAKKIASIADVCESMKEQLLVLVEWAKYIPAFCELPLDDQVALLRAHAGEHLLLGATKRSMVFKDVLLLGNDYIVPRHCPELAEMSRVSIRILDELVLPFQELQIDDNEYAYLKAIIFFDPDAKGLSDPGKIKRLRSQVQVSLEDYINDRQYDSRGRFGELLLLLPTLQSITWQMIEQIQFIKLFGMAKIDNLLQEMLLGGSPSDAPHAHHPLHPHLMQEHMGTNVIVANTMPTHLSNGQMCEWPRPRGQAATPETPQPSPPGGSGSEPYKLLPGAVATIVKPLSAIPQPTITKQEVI

Compound	outcome
O=C(O)c1cccc(Cl)n1	inactive
c1coc(CNc2ncnc3nc[nH]c23)c1	inactive
O=C(OCc1ccccc1)c1ccccc1O	inactive
c1ccc2c(c1)-c1ccc3ccc4cccc5cc-2c1c3c45	inactive
OCC=Cc1ccccc1	inactive
CC(C)(C)c1cc(CCC(=O)OCCSCCOC(=O)CCc2cc(C(C)(C)C)c(O)c(C(C)(C)C)c2)cc(C(C)(C)C)c1O	inactive
CN1CCc2cccc3c2[C@H]1Cc1ccc(O)c(O)c1-3	inactive
NC(=O)c1cnccn1	inactive
NNC(=O)OCc1ccccc1	inactive
[O-]/[N+](=N\O)c1ccccc1	inactive
CC(C)Cc1ccc(C(C)C(=O)O)cc1 (stereo not given)	inactive
CC(C)(O)C(=O)c1ccc(OCCO)cc1	inactive
CC(CO)(CO)[N+](=O)[O-]	inactive
NC(=O)NC(N)=O	inactive
C[C@]12CC[C@@H]3c4ccc(O)cc4CC[C@H]3[C@@H]1CC[C@@H]2O	inactive
CC(=O)CC(=O)N(C)C	inactive
CC(CCO)CC(C)(C)C (stereo not given)	inactive
COc1ccc2[nH]cc(CCNC(C)=O)c2c1	inactive
C=C(C)C(N)=O	inactive
CCCCC1CCCCC(=O)O1 (stereo not given)	inactive

Compound	outcome
CC12CCC(C1)C(C)(C)C2O (stereo not given)	inactive
NC(N)=S	inactive
O=S(=O)(O)CCCN1CCOCC1	inactive
CCCCC/C=C\C=C\C(=O)OCC	inactive
CC(C)Cc1ccccc1	inactive
CN(C)C(=O)Nc1ccccc1	inactive
C[N+](C)(C)CCO	inactive
CCCCCCCCSCc1cc(C)c(O)c(CSCCCCCCCC)c1	inactive
CC(O)CN (stereo not given)	inactive
C#C[C@]1(O)CC[C@H]2[C@@H]3CCc4cc(O)ccc4[C@H]3CC[C@@]21C	inactive
CCC(=O)OC/C=C(\C)CCC=C(C)C	inactive
CC=CC(=O)C1=C(C)C=CCC1(C)C	inactive
CC(C)CCOC(=O)CC(C)C	inactive
C/C=C(\C)C(=O)OC/C=C(\C)CCC=C(C)C	inactive
C=CC(C)CCCC(C)(C)O (stereo not given)	inactive
O=C1OCc2ccccc21	inactive
CC/C(=C(\c1ccccc1)c1ccc(OCCN(C)C)cc1)c1ccccc1	inactive
CC(=O)c1ccc(O)cc1	inactive
CCCOC(=O)CC	inactive
C=CCOC(=O)/C=C\C(=O)OCC=C	inactive
